We go through 17 molecules from PubChem BioAssay AID652154 (Broad Institute, 2013).

Screen size: about 360,000 compounds; about 4,200 (1.2%) were called active. Shown is part of a subset that was picked to be rich in actives. A number with no mark means an inactive call.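 How the source made its calls: active means mean replicate inhibition at least 60% with every replicate also reaching 60%; inconclusive means only one of the two criteria is met; inactive means mean below 60% and not all replicates reaching 60%.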

The assay in a line: inhibitors of PAX8-driven TPO luciferase reporter, primary screen, RMG-I cells, single concentration (AID 652154).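 Further: luciferase light reporting Pax8 driven TPO promoter activity; plate controls were median of neutral control wells for no effect and mitoxantrone controls for full effect.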 Conditions: SteadyGlo, 24 h, at 12.6 µM, stronger effect = higher value. In general terms: A reporter such as luciferase makes a cellular process visible.
As for `C[C@@H]1CN([C@H](C)CO)C(=O)Cc2cc(NC(=O)CCC(F)(F)F)ccc2O[C@@H]1CN(C)Cc1ccncc1`, the inhibition – broadly, the change of the read-out against control, counted positive when it falls – was -1.08%. In the case of `C[C@H](CO)N1C[C@H](C)[C@@H](CN(C)Cc2ccc(Cl)c(Cl)c2)Oc2ccc(NC(=O)Nc3ccc(C(F)(F)F)cc3)cc2CC1=O` it was 99.1% (active). Take `Cc1ccc(S(=O)(=O)Nc2ccc3c(c2)C(=O)N([C@H](C)CO)C[C@H](C)[C@H](CN(C)S(=O)(=O)c2ccc(F)cc2)OCCCC[C@@H](C)O3)cc1`: the inhibition was -6.17%. Turning to `COCC(=O)N(C)C[C@H]1[C@@H](c2ccc(-c3cccnc3)cc2)[C@H](CO)N1C(C)=O`, the inhibition was 0.314%. In the case of `O=C(C[C@@H]1CC[C@H]2[C@@H](COC[C@H](O)CN2Cc2ccc(F)cc2)O1)N1CCc2ccccc2C1` it was -7.32%; in that of `CSc1ccc(-c2c(C#N)c(N)nc3c2c(C)nn3-c2ccccc2)cc1`, 66.4% (active). Next, `COc1ccc(CN2C(=O)C(CC(=O)NCc3cccc4ccccc34)CC(C(=O)N3CCOCC3)=C2C)cc1` (stereo unspecified): -99.8%. As to `C[C@@H]1CN([C@H](C)CO)C(=O)c2cc(NC(=O)Nc3ccccc3)ccc2O[C@@H](C)CCCCO[C@H]1CN(C)Cc1ccc(C(F)(F)F)cc1`, the inhibition is 77.3% (active).

With `O=C(c1ccncc1)N1CCCCN2[C@H](CO)[C@@H](c3ccc(C#Cc4ccccn4)cc3)[C@H]2C1`, the inhibition was 5.08%. Consider `Cc1cc(=O)c2ccc(NC(=O)c3ccccc3)cc2[nH]1`, for which the inhibition was -7.38%. For `CCS(=O)(=O)Nc1ccc2c(c1)C(=O)N(C)[C@@H]1CC[C@@H](CC(=O)NC)O[C@H]1CO2`, the inhibition is -18%. `Cc1ccc(S(=O)(=O)Nc2cccc3c2O[C@H](CN(C)CC2CCCCC2)[C@H](C)CN([C@H](C)CO)C3=O)cc1`: the inhibition is -4.8%.

With `CCC(=O)Nc1ccc2c(c1)C(=O)N(C)C[C@H](OC)[C@H](C)CN(CCC(F)(F)F)[C@H](C)CO2`, the inhibition is -9.12%. In the case of `C[C@@H]1CCCCO[C@H](CN(C)C(=O)c2ccccc2)[C@H](C)CN([C@H](C)CO)C(=O)c2cc(N(C)C)ccc2O1` it was 12.7%. In the case of `COCC(=O)Nc1ccc2c(c1)C(=O)N(C)C[C@H](OC)[C@@H](C)CN(CC1CC1)[C@@H](C)CO2` it was -3.11%; in that of `C/C=C/c1cnc2c(c1)C(=O)N([C@H](C)CO)C[C@H](C)[C@@H](CN(C)C(=O)c1cccc(F)c1)O2`, -7.23%; in that of `C[C@@H]1CN([C@H](C)CO)C(=O)Cc2cc(NC(=O)CCN3CCOCC3)ccc2O[C@H]1CN(C)Cc1ccncc1`, -2.37%.
